This note sets out measurements from PubChem BioAssay AID1671202 (University of Kansas High Throughput Screening Laboratory, 2021).

“And” between values parts separate entries of the source, which are not always exact repeats. Equal values may be shown once. In all, about 190,000 compounds went through this assay and about 6,900 (3.6%) were called active. Cut-off read from the data, not from the text of the source: active = inhibition above about 50%; inactive = the rest. What follows is part of a selection rich in actives, with near analogues and random picks from the rest.

For this test, the target named is Huntingtin (Homo sapiens) (UniProt P42858). Nature of the test: mutant huntingtin-calmodulin interaction inhibitors – biochemical, AlphaScreen, primary screen (AID 1671202).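 Note: 0% = both proteins with DMSO and 100% = one protein alone.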 The following applies: AlphaScreen His-mHTT/GST-CaM binding, luminescence; at 15 µM, hits give high values. For orientation: In Alpha technology, singlet oxygen from a donor bead excites a nearby acceptor bead.
Sequence of Huntingtin (Homo sapiens) (P42858 whole entry, looked up, stated change not applied): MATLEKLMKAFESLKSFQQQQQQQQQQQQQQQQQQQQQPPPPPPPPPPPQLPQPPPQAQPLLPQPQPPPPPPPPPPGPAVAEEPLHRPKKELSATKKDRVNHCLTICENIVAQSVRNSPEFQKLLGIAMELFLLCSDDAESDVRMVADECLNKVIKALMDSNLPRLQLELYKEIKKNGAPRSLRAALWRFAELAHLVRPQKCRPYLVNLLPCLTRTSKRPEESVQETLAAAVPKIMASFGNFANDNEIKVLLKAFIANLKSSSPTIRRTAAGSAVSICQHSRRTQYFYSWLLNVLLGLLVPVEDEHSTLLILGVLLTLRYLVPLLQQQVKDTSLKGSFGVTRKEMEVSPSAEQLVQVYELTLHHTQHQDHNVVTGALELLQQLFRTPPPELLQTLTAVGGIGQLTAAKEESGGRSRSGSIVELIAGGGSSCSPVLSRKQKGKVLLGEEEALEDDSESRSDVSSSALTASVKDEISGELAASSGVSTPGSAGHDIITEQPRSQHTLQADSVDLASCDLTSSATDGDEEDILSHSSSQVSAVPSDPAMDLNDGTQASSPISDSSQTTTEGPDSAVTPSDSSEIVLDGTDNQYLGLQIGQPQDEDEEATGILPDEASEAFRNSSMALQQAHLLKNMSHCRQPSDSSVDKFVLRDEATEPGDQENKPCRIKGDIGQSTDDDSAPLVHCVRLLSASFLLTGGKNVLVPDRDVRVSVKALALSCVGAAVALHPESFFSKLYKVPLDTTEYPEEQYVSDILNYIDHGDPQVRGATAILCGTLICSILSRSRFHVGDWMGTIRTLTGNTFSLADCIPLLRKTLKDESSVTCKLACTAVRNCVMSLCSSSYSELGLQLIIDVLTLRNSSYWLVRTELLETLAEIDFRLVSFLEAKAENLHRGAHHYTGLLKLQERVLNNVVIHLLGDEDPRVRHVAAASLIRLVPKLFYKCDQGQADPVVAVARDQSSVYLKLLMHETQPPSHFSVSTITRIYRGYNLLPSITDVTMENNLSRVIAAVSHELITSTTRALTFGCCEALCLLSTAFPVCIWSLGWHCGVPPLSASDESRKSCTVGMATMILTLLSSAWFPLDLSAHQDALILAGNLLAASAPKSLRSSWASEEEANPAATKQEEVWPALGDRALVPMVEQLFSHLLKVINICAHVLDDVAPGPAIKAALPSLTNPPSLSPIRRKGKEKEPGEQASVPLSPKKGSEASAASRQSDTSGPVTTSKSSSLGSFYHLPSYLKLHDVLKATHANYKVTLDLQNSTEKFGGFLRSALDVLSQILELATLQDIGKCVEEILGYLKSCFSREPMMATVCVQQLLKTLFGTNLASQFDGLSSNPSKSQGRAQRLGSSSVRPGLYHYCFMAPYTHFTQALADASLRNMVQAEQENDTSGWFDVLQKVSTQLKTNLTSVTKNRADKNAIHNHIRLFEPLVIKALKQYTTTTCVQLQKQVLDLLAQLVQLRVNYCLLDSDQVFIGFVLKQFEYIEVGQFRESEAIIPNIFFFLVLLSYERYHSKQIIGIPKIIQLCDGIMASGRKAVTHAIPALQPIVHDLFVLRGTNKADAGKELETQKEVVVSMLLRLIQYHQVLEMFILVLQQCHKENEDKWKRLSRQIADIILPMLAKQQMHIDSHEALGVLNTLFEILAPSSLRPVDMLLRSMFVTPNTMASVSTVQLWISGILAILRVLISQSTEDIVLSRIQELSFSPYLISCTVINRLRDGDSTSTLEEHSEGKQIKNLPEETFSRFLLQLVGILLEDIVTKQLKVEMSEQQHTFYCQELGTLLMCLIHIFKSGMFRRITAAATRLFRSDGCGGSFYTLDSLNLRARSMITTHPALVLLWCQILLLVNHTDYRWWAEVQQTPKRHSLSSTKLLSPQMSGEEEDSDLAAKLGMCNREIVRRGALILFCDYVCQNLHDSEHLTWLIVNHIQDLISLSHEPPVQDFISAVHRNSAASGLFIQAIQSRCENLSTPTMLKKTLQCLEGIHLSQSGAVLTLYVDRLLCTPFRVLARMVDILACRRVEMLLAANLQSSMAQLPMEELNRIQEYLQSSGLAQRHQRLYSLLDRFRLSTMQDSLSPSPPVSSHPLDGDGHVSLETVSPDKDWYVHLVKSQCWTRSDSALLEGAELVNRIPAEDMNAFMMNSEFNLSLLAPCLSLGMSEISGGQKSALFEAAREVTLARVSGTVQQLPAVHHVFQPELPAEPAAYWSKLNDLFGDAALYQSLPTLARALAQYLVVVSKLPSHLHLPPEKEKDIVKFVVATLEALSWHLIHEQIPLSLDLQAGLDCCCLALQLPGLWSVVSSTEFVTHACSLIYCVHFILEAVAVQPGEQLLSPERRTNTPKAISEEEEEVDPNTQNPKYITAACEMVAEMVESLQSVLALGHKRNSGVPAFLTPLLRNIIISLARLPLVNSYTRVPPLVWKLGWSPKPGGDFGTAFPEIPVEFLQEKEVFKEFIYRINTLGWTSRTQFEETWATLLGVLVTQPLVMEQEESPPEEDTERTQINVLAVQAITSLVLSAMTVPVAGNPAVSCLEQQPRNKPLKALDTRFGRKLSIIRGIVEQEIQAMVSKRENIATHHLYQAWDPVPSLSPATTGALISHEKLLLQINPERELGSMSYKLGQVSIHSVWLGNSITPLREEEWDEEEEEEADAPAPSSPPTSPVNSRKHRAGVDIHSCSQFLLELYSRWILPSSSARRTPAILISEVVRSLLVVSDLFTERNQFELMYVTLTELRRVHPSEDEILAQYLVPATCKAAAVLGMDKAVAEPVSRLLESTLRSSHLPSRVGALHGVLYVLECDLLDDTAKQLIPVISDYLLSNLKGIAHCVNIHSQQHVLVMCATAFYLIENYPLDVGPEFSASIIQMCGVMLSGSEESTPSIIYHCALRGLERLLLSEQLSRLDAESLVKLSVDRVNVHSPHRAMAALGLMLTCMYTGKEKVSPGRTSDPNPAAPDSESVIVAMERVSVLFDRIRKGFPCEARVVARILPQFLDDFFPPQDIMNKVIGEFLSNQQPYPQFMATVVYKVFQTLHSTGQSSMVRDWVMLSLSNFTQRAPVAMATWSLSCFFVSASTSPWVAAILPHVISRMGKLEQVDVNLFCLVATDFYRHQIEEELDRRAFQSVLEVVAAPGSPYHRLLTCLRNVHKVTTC
As a reminder, the inhibition is the drop in the measured response relative to a control, in per cent. Take `COc1ccc(C2=NN3COc4ccc(Cl)cc4C3C2)cc1` (stereo unspecified): the inhibition was 27% (inactive).

`O=C(Cc1cccnc1)N1CCCC(c2nc(-c3ccccc3)n[nH]2)C1` (stereo unspecified): the inhibition was -0.1% (inactive).

Turning to `CC(C)CC1C(=O)N(Cc2cn(Cc3ccco3)nn2)CCS(=O)(=O)N1Cc1ccc(-c2ccc(Cl)c(Cl)c2)cc1` (stereo unspecified), the inhibition is 97.6% (active).

For the molecule `N#CC1=C(N)Oc2c(sc3ccccc23)C1c1ccco1` (stereo unspecified), the inhibition is 53% (active).

Take `O=C(Cc1ccccc1)NC(Nc1ccccc1Cl)C(Cl)(Cl)Cl` (stereo unspecified): the inhibition was 20% (inactive).

Consider `COc1cc(OC)c(OC)cc1CN1CCN(c2ccccc2F)CC1`, for which the inhibition is 6.5% (inactive).

For the molecule `Cc1c(O)ccc(-c2[nH]ncc2Oc2ccccc2)c1O`, the inhibition was 54.4% (active) and 53% (active).

With `C=CCNC(=O)C(=O)NCc1ccccn1`, the inhibition is -1.5% (inactive).

As for `N#Cc1ccc(C(=O)N2CCC(COc3ccc(C(=O)N4CCCC4)cc3)CC2)cc1`, the inhibition was 3.57% (inactive).

Regarding `N#Cc1c(-c2ccco2)cc(C2CC2)nc1SCc1ccccc1`, the inhibition is -5% (inactive).

Regarding `Cc1ccc(C(=O)Nc2ccc(N(C)C)cc2)cc1C`, the inhibition was 59.4% (active).

For `COc1ccc(Cl)cc1C(=O)N1CCN(c2cccc(Cl)c2)CC1`, the inhibition is -0.4% (inactive).

In the case of `COc1ccc(C(=O)N2CCOC(COc3ccc(C)cc3)C2)cc1` (stereo unspecified), the inhibition is 4.7% (inactive).

In the case of `CCOc1ccc(CN2C(=O)CCC2(C)C(=O)NC2CCCC2)cc1OC` (stereo unspecified), the inhibition was 16% (inactive).

`CCCCS(=O)(=O)N1CC=C(c2cn(CC)c3ncccc23)CC1`: the inhibition was 8.9% (inactive).

On to `Cc1cccc(C(=O)N2CCCN(C(=O)c3cccc(C)c3)CC2)c1`, for which the inhibition was -1.9% (inactive).

Take `CC1=C(C#N)C(=O)N(CC(C)O)C(=O)/C1=C\c1ccc(-c2cccc(Cl)c2Cl)o1` (stereo unspecified): the inhibition is 93% (active).

On to `COc1ccc(N2COc3ccc4c(=O)c(-c5ccccc5)coc4c3C2)c(OC)c1`, for which the inhibition is 75.6% (active).

Turning to `CC(C)NC(=O)N1CCCC(c2cccc(C(=O)NCc3ccc(Cl)cc3)c2)C1` (stereo unspecified), the inhibition was 2.21% (inactive).

As to `O=C(c1ccc(Cl)cc1)N(Cc1cc(-c2ccccc2)on1)C1CC1`, the inhibition was -12.1% (inactive).

With `COc1cc(/C=C(\C#N)c2nc3ccccc3[nH]2)ccc1OCC#N`, the inhibition was 12% (inactive).

Turning to `CNC(=O)C[C@H]1C(=O)N(c2ccc(OC)cc2)C[C@@H]1Cc1ccccc1`, the inhibition is -3.3% (inactive).

Take `Cc1cc(Br)ccc1NC(=O)C(NS(=O)(=O)c1cccs1)C(C)C` (stereo unspecified): the inhibition was -6% (inactive).

Turning to `O=[N+]([O-])c1ccc(CN2CC(N3CC=CC3)CS2(=O)=O)cc1` (stereo unspecified), the inhibition is -3% (inactive).

On to `O=C(NCc1ccccc1)c1ccccn1`, for which the inhibition was -4.7% (inactive).

As to `O=C1C(Nc2ccc(Br)cc2)=CC(=NS(=O)(=O)c2cccs2)c2ccccc21`, the inhibition is 80% (active).

For `CCc1onc(C)c1C1CCCN1C(=O)c1nn(C)cc1Cl` (stereo unspecified), the inhibition was -0.93% (inactive).

On to `Cc1ccc(OCCOCCN2CCOCC2)c([N+](=O)[O-])c1`, for which the inhibition is 2% (inactive).

Regarding `CC(=O)c1cccc(NC(=O)C2CCN(S(=O)(=O)c3ccc(Br)cc3)CC2)c1`, the inhibition is -1.7% (inactive).

Take `Cc1ccnc(N2CCCC(C(=O)NCCc3ccc(Cl)cc3)C2)n1` (stereo unspecified): the inhibition is 7.6% (inactive).

Turning to `Oc1ccc(Cl)cc1C1CC(c2ccccc2)=NC2(CCNCC2)N1` (stereo unspecified), the inhibition is 7.96% (inactive).

`O=C(O)C1CCCCC1C(=O)Nc1nnc(-c2cccs2)s1` (stereo unspecified): the inhibition was -1.3% (inactive).

On to `CN(C)c1ccc(C(=O)N2CCCC(c3ccnc(Nc4cccc(F)c4)n3)C2)cc1` (stereo unspecified), for which the inhibition is 80.1% (active).

For `O=C(Nc1ccccc1[N+](=O)[O-])c1c(F)cccc1F`, the inhibition was 2.8% (inactive).

`COc1ccc(C2CC(=O)C(C=Nc3cc(Cl)ccc3O)=C(O)C2)cc1` (stereo unspecified): the inhibition was 4% (inactive).

With `Cc1ccc2c(c1)C(=O)N1CCCCC1C(=O)N2CC(=O)NCCN1CCCCCC1` (stereo unspecified), the inhibition is 75% (active).

Consider `O=C(CSc1ncc(CO)n1Cc1ccccc1)Nc1ccc([N+](=O)[O-])cc1`, for which the inhibition is 20.9% (inactive).

Consider `N#Cc1ccc(Sc2nc3ccccc3o2)c([N+](=O)[O-])c1`, for which the inhibition was 12% (inactive).

In the case of `COc1ccc(C(=O)Nc2cccc(NC(=O)c3ccc(Cl)cc3Cl)c2)cc1`, the inhibition is 4.1% (inactive).

Take `O=c1[nH]c(SCc2ccccc2)nnc1-c1ccccc1`: the inhibition was -3% (inactive).

As to `Cc1c(NC(=O)c2cccc([N+](=O)[O-])c2C)cccc1-c1nc2ccccc2[nH]1`, the inhibition is 16% (inactive).

As for `CN1CCc2cc(C(CNC(=O)C(=O)NCc3ccccc3Cl)N(C)C)ccc21` (stereo unspecified), the inhibition was 53.3% (active).

On to `COc1ccc(C(=O)N2CCCC(c3ccnc(Nc4ccccc4)n3)C2)cc1` (stereo unspecified), for which the inhibition is 69.4% (active).

For the molecule `CCCn1c(C2CCN(C(=O)CCC3CCCC3)C2)nc2cccnc21` (stereo unspecified), the inhibition is 19.8% (inactive).

Take `CCOc1cccc(C(=O)Nc2ccc(-c3nc4ncccc4o3)cc2)c1`: the inhibition is -4% (inactive).

With `CN1CCC(=O)N([C@H](CO)Cc2ccccc2)CC1`, the inhibition was -6.6% (inactive).

With `CN(C)c1ccc(Nc2nc(-c3ccc(Cl)cc3)cs2)cc1`, the inhibition was 57.2% (active).

Turning to `COc1ccc(OC)c(Nc2nc(CC(=O)Nc3nc4ccccc4s3)cs2)c1`, the inhibition was 54.7% (active).

Regarding `O[C@H]1C[C@H](c2ccc(Cl)cc2)N(Cc2cccs2)C[C@@H]1n1cc(C2CC2)nn1`, the inhibition was 100% (active).

For the molecule `CCOc1ccccc1C(=O)NCc1nnc2n1CCCC2`, the inhibition is 0.6% (inactive).

Consider `Cc1ccc(Cc2c(C)nc(C)nc2N2CCN(C(=O)c3ccccc3)CC2)cc1`, for which the inhibition was 11.3% (inactive).

Take `Cc1cc(SCC(=O)NCc2ccc3c(c2)OCO3)nc2ccccc12`: the inhibition is -10.7% (inactive).

With `COCCN=C1Nc2ccccc2CNC12CCN(C(=O)c1cccc(C(F)(F)F)c1)C2` (stereo unspecified), the inhibition is 18.7% (inactive).

As to `CCOC(=O)CCC(=O)N1CCN(C2=NN=C(c3ccccc3)CS2)CC1`, the inhibition is 32.5% (inactive).

For `Cc1ccc([C@H]2C[C@H](O)[C@@H](n3cc(COC(=O)c4ccccc4)nn3)CN2CC2CCCCC2)cc1`, the inhibition is 23.1% (inactive).

With `COc1ccc(C2C=C(c3ccc(C)cc3)Nc3nnnn32)cc1` (stereo unspecified), the inhibition was -16% (inactive).

For the molecule `CCOc1ccc(-n2c(C)nc3cc(C(=O)NCC(OCC)OCC)ccc32)cc1`, the inhibition was 23% (inactive).

Consider `CN1CCN(CC(=O)Nc2c3c(nc4ccccc24)N(c2ccccc2)CC3)CC1`, for which the inhibition is -4% (inactive).

For the molecule `CC(=O)c1ccc(OCC(O)CNC2CCCC2)cc1` (stereo unspecified), the inhibition was -0.4% (inactive).

Regarding `Cc1ccccc1COc1cccc(/C=C2\C(=O)NN(c3ccccc3)C2=O)c1`, the inhibition is 7% (inactive).

As to `Cc1ccccc1NC(NC(=O)c1cccc([N+](=O)[O-])c1)C(Cl)(Cl)Cl` (stereo unspecified), the inhibition was 48% (inactive).

`COc1cccc(CN2COc3ccc4c(c3C2)OC(=Cc2ccc(OC)c(OC)c2OC)C4=O)c1`: the inhibition is 35.7% (inactive).

For the molecule `O=C1c2ccccc2C(=O)c2c(NC(=O)c3c(F)cccc3F)cccc21`, the inhibition was 1% (inactive).

In the case of `Cc1ccc(-c2csc(NC(=O)c3ccc([N+](=O)[O-])cc3)n2)c(C)c1`, the inhibition was 10.4% (inactive).

For `O=c1oc2ccc(Br)cc2cc1-c1ccc2c(c1)OCO2`, the inhibition was -1% (inactive).

As to `Cn1cccc1C(=O)N1CC2CC1CC2NS(=O)(=O)c1cccs1` (stereo unspecified), the inhibition was 14.1% (inactive).

Regarding `Cc1cccc(NC(=O)C2CCN(C(=O)c3ccc(F)cc3)CC2)c1`, the inhibition was -0.6% (inactive).

Regarding `Brc1ccc(CSc2cccc3cccnc23)cc1`, the inhibition is 54% (active).

Take `COc1ccc(S(=O)(=O)NCCC2CCN(C(=O)c3ccccc3)CC2)cc1OC`: the inhibition is 30.3% (inactive).

In the case of `O=C(Nc1ccc(Cl)cc1)c1cc(S(=O)(=O)NCc2ccccc2)ccc1Cl`, the inhibition was 13% (inactive).

Consider `COc1ccc(Cl)cc1C(=O)N1CCc2c(nc3cc[nH]n3c2=O)C1`, for which the inhibition was 9.45% (inactive).

`COc1cccc2cc(C(=O)NCCn3ccnc3C)oc12`: the inhibition is -8.3% (inactive).

`Cc1ccc(COCc2nn(C)c3c2CN(C(=O)Nc2cccc(C)c2)CC3)cc1`: the inhibition is 30.3% (inactive).

Take `O=C1CCCC2=C1C(c1cccc(Br)c1)n1nc(-c3ccccc3)nc1N2` (stereo unspecified): the inhibition was -1.86% (inactive).

Regarding `OCCNc1ncnc2sc3c(c12)CCCCC3`, the inhibition was 1.3% (inactive).

As for `COc1ccc(-c2ccc(CN3C(C(C)C)C(=O)N(Cc4cn(CC5CCCCC5)nn4)CCS3(=O)=O)cc2)cn1` (stereo unspecified), the inhibition was 29.4% (inactive).

For the molecule `c1cc(N2CCCCCC2)ncc1-c1noc(CN2CCCC2)n1`, the inhibition is 15.8% (inactive).

Regarding `CCCCOc1ccc(/C=C(\C#N)c2nc3ccccc3[nH]2)cc1`, the inhibition was -1% (inactive).

In the case of `O=C(Cc1ccccc1)Nc1ccc(F)c(Cl)c1`, the inhibition was -11.1% (inactive).

Consider `COc1cccc(CN2CCOCC2)c1OC`, for which the inhibition was -5.1% (inactive).

In the case of `O=C1C(c2ccc(F)cc2)N(C2CCCC2)C(=O)CN1C1CCCCCC1` (stereo unspecified), the inhibition is -6% (inactive).

Take `Cc1ccccc1NS(=O)(=O)c1cc(Br)cc2c1N(C(=O)C1CC1)CC2`: the inhibition was 2% (inactive).

On to `Cc1cc(C)nc(Nc2nc(CC(=O)Nc3nc(-c4ccco4)cs3)cs2)n1`, for which the inhibition was 83.2% (active).

Turning to `COc1cc(Cl)c(NC(=O)C2CCCN(C(=O)c3cc(C)cc(C)c3)C2)c(OC)c1` (stereo unspecified), the inhibition is 1.7% (inactive).

Take `O=C(Nc1ccc(Cl)cc1)c1ccc2nc3ccccc3nc2c1`: the inhibition was 13.5% (inactive).

As to `Fc1ccc(C2CC(c3ccc(Br)cc3)Nc3ncnn32)cc1` (stereo unspecified), the inhibition was 7% (inactive).

With `O=c1c(Cl)c(N2CCCC2)cnn1-c1ccccc1`, the inhibition is -0.3% (inactive).

Take `CN(C)CCCn1c(-c2ccc(Cl)cc2)csc1=Nc1ccccc1`: the inhibition was 89% (active).

Consider `CN(C)c1ccc(Br)c([N+](=O)[O-])c1`, for which the inhibition is 14.9% (inactive).

`OCCCc1nc2n(n1)C(c1ccco1)C=C(c1ccc(Br)cc1)N2` (stereo unspecified): the inhibition was 34% (inactive).

`c1ccc(-c2n[nH]c(C3CCN(Cc4cccnc4)CC3)n2)cc1`: the inhibition is 9.4% (inactive).

In the case of `Cc1ccc(N2C(=O)C3C4C=CC(CC4)C3C2=O)cc1Cl` (stereo unspecified), the inhibition is -5% (inactive).

For the molecule `CCC(=O)N1CCN(c2nc3c(s2)CC(C(=O)Nc2cc(C)ccc2C)CC3)CC1` (stereo unspecified), the inhibition was 18.3% (inactive).

For `COc1ccccc1C(=O)N1CCC(c2nc(C(=O)N3CCOCC3)c(C)o2)CC1`, the inhibition is -6.99% (inactive).

For the molecule `CCc1ccc(OCC(O)CN2CCN(c3ccccc3F)CC2)cc1` (stereo unspecified), the inhibition was -21.8% (inactive).

On to `O[C@@H]1C[C@H](c2ccccc2)N(Cc2cccs2)C[C@H]1n1cc(C2CC2)nn1`, for which the inhibition is 19.2% (inactive).
